Here are results for eight molecules from PubChem BioAssay (Tox21).

Test [1] in a line: qHTS assay to identify small molecule antagonists of the estrogen receptor alpha (ER-alpha) signaling pathway using the BG1 cell line in the presence of 0.1 nM 17-beta-estradiol - cell viability counter screen (AID 1259241). Note: nearly all actives have a fitted effect of over 40% in size. Put shortly:
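CellTiter-Fluor read (30 min, 37C) on ER-alpha/ERE-luc VM7Luc4E2 cells; 22 hr compound treatment; agonist 0.1 nM E2 final; same-well multiplex.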
In general terms: In qHTS, concentration-response curves come from the screen itself.

Test [2] in a line: qHTS assay to identify small molecule antagonists of the androgen receptor (AR) signaling pathway using the MDA cell line in the presence of 0.5 nM R1881 - cell viability counter screen (AID 1259242). Note: nearly all actives have a fitted effect of over 45% in size. In outline: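 MDA-kb2 cells (human breast carcinoma, stably carrying MMTV-luciferase reporter) were exposed to compounds with 0.5 nM R1881 (final) for 16 hr at 37C, 0% CO2; viability then read as live-cell protease fluorescence (CellTiter-Fluor, 30 min) in the same wells.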

The target in test [3] is Estrogen receptor (Homo sapiens) (UniProt P03372). Description: qHTS assay to identify small molecule antagonists of the estrogen receptor alpha (ER-alpha) signaling pathway using the BG1 cell line in the presence of 0.1 nM 17-beta-estradiol (AID 1259244). Note: nearly all actives have a fitted effect of over 50% in size. In outline:
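VM7Luc4E2 cells (endogenous full-length ER-alpha, stable 4xERE-luciferase) were grown 5 days in phenol red-free medium with charcoal-stripped FBS, then exposed 22 h at 37C to compounds plus 0.1 nM (final) 17beta-estradiol; ONE-Glo luminescence read-out.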

Test [4] can be described thus: qHTS assay to identify small molecule HDAC inhibitors (AID 1259364). Note: top concentration of the series differs between compounds; nearly all actives have a fitted effect of over 45% in size. Put shortly:
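Wild-type HCT-116 cells were plated overnight, exposed to compounds for 2 h at 37 °C, then given HDAC-Glo class I/II luminogenic reagent for 30 min at room temperature before luminescence was read.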

A short description of test [5]: qHTS assay to identify small molecule HDAC inhibitors - cell viability counter screen (AID 1259365). Note: series mostly up to about 92 µM; nearly all actives have a fitted effect of over 50% in size. In outline:
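To flag cytotoxic hits, 1,500 wild-type HCT-116 cells per well, plated the day before, receive test compounds for 2hr at 37 C before CellTiter-Glo reagent and a luminescence read.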

The nature of test [6]: qHTS assay to identify small molecule agonists of the sonic hedgehog signaling (Shh) pathway - cell viability counter screen (AID 1259366). Note: nearly all actives have a fitted effect of over 50% in size. In outline: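 Fluorescence from CellTiter-Fluor reports live cells in this counter screen. NIH/3T3-derived Gli1-Luc reporter cells receive test compounds for 24hr at 37C; reagent goes in at 23hr.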
Test [7] can be described thus: qHTS assay to identify small molecule antagonists of the sonic hedgehog signaling (Shh) pathway - cell viability counter screen (AID 1259367). Note: nearly all actives have a fitted effect of over 55% in size. Put shortly:
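NIH/3T3-derived Gli1-Luc reporter cells (2,000 per well) rested 4 hr at 37 C, then received DMSO compounds plus conditioned medium. After 23 hr of treatment, CellTiter-Fluor was added for 1 hr at 37C and fluorescence read.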

Test [8] is described as follows: qHTS assay to identify small molecule agonists of the sonic hedgehog signaling (Shh) pathway (AID 1259368; calls by dose curve; note: series mostly up to about 92 µM; nearly all actives have a fitted effect of over 15% in size). In outline: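 NIH/3T3-derived 3T3Gli1-Luc cells carrying a stably integrated Gli1 response element–firefly luciferase reporter were plated, left 4 hr at 37 C, then given compounds in DMSO for 24 hr. Luminescence was read 30 min after adding luciferase reagent.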

Test [9] in a line: qHTS assay to identify small molecule antagonists of the sonic hedgehog signaling (Shh) pathway (AID 1259369; calls by dose curve; note: nearly all actives have a fitted effect of over 45% in size; note: potency is the fitted concentration of half-maximal effect). In outline:
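NIH/3T3-derived 3T3Gli1-Luc cells with stably integrated Gli1-Luc reporter were preincubated 4hr at 37 C, then given compounds in DMSO plus Shh conditioned medium and incubated 24hr. Firefly luciferase luminescence read after 30min reagent at room temperature.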

The target in test [10] is Estrogen receptor beta (Homo sapiens) (UniProt Q92731). In words: qHTS assay to identify small molecule agonists of the estrogen receptor beta (ER-beta) signaling pathway (AID 1259377; active = well fitted activation curve with a large enough effect in the signal ratio in the repeat runs, not every such curve was filed as active; the % refers to the signal ratio). In outline: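 Screening used GripTite ER-beta-UAS-bla cells held in 2% charcoal-stripped FBS medium. After overnight (16 hr) compound incubation at 37C, beta-lactamase activity was detected with a FRET substrate by fluorescence.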

Test [11] shares this target. In words: qHTS assay to identify small molecule antagonists of the estrogen receptor beta (ER-beta) signaling pathway (AID 1259378; active = well fitted inhibition curve with a large enough effect in the signal ratio in the repeat runs, not every such curve was filed as active; the % refers to the signal ratio). In outline:
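ER-beta-UAS-bla HEK293T (GripTite) cells in 2% charcoal-stripped FBS medium were preincubated 6 hr at 37C, dosed with compound, then stimulated with 1 nM E2 (final) for 16 hr; beta-lactamase reporter read by B/G FRET fluorescence after 2 hr substrate loading.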

A short description of test [12]: qHTS assay to identify small molecule agonists of the androgen receptor (AR) signaling pathway in the presence of an antagonist - cell viability counter screen (AID 1259379). Note: series mostly up to about 92 µM; nearly all actives have a fitted effect of over 25% in size. In outline: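 MDA-kb2 human breast carcinoma cells (stable MMTV-luciferase, AR/GR responsive) were seeded 3,000 cells/well, pre-incubated 5 hr at 37C without CO2, then given 3.0uM nilutamide and compounds at 15 concentrations for 16 hr. Viability was read by CellTiter-Fluor fluorescence.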

Test [13] can be described thus: qHTS assay to identify small molecule agonists of the estrogen receptor beta (ER-beta) signaling pathway - cell viability counter screen (AID 1259380). Note: nearly all actives have a fitted effect of over 30% in size. Put shortly: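 ER-beta-UAS-bla HEK293T cells in medium with 2% charcoal-stripped FBS were preincubated 6 hr at 37C, dosed with compound in DMSO for 16 hr, then after the bla read, CellTiter-Glo was added for 30 min at room temperature; luminescence recorded.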

Test [14] in a line: qHTS assay to identify small molecule antagonists of the estrogen receptor beta (ER-beta) signaling pathway - cell viability counter screen (AID 1259382). Note: series mostly up to about 92 µM; nearly all actives have a fitted effect of over 55% in size. In outline: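 ER-beta-UAS-bla HEK293T cells (2,000/well, 2% charcoal-stripped FBS) were pre-incubated 6 hr at 37C, then given compound plus 1nM final 17-beta-estradiol for 16 hr. Viability was read in the same wells by CellTiter-Glo luminescence after 30 min at room temperature.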

In test [15] the target is Estrogen receptor (Homo sapiens) (UniProt P03372). Description: qHTS assay to identify small molecule agonists of the estrogen receptor alpha (ER-alpha) signaling pathway in the presence of an antagonist (AID 1259383; calls by dose curve; note: top concentration of the series differs between compounds; nearly all actives have a fitted effect of over 15% in size). Put shortly: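 VM7Luc4E2 cells (endogenous full-length ER-alpha, 4×ERE-luciferase) were precultured 5 days in phenol red-free medium with 10% charcoal-stripped FBS, given 10.0nM ICI-182,780 (final), then treated with compounds at 15 concentrations for 22hr at 37C; luminescence read with ONE-Glo.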

Test [16] is described as follows: qHTS assay to identify small molecule agonists or antagonists of the thyroid stimulating hormone receptor (TSHR) signaling pathway - wild type cell line counter screen (AID 1259384; calls by dose curve). In outline:
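Wild-type HEK293 cells were plated 18 h at 37 C/5% CO2, pin-dosed with compound plus Ro20-1724 medium, held 30 min at room temperature, then given cAMP-d2 and anti-cAMP-cryptate; fluorescence was read after 1 h. Fifteen concentrations, triplicate.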

Test [17] has as its target Thyrotropin receptor (Homo sapiens) (UniProt P16473). Description: qHTS assay to identify small molecule antagonists of the thyroid stimulating hormone receptor (TSHR) signaling pathway (AID 1259385; calls by dose curve; note: nearly all actives have a fitted effect of over 20% in size). In outline: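 TSHR-HEK293 cells were plated and held 18 h at 37C/5% CO2, then given compound plus Ro20-1724 and stimulated with TSH at 1.5 ng/mL final. After 30 min at room temperature, cAMP was detected with cAMP-d2/anti-cAMP-cryptate (1 h) by fluorescence.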

Test [18] is described as follows: qHTS assay to identify small molecule agonists of the estrogen receptor alpha (ER-alpha) signaling pathway in the presence of an antagonist - cell viability counter screen (AID 1259386). Note: series mostly up to about 92 µM; nearly all actives have a fitted effect of over 30% in size. Put shortly: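 VM7Luc4E2 cells (endogenous full-length ER-alpha, 4×ERE-luciferase) were held 5 days in phenol red-free medium with 10% charcoal-stripped FBS, plated, then given 10.0nM ICI-182,780 and compounds at 15 concentrations for 22hr at 37C; viability read by CellTiter-Fluor fluorescence.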

The nature of test [19]: qHTS assay to identify small molecule phospholipidosis (PLD) inducers (AID 1259344; active = well fitted curve in the direction sought with a large enough effect; an effect the other way counts as inactive or inconclusive). In outline:
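HepG2 cells on collagen I, attached 4 h at 37 C, were co-treated with compound and LipidTOX Red dye for 24 h at 37 C, then fixed with paraformaldehyde plus Hoechst 33342 and imaged by high-content microscopy for phospholipid accumulation.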

Inconclusive results are not listed. Active and inactive are the calls of the source. Unless noted, calls come from the whole dose curve; as a rule, active = well fitted curve in the direction sought with a large enough effect in the repeat runs; inconclusive = weak or mixed curves; inactive = no such curve, though single readings can be large; an effect the other way counts as inactive or inconclusive.

Chain of Thyrotropin receptor (Homo sapiens) (P16473 whole entry, looked up): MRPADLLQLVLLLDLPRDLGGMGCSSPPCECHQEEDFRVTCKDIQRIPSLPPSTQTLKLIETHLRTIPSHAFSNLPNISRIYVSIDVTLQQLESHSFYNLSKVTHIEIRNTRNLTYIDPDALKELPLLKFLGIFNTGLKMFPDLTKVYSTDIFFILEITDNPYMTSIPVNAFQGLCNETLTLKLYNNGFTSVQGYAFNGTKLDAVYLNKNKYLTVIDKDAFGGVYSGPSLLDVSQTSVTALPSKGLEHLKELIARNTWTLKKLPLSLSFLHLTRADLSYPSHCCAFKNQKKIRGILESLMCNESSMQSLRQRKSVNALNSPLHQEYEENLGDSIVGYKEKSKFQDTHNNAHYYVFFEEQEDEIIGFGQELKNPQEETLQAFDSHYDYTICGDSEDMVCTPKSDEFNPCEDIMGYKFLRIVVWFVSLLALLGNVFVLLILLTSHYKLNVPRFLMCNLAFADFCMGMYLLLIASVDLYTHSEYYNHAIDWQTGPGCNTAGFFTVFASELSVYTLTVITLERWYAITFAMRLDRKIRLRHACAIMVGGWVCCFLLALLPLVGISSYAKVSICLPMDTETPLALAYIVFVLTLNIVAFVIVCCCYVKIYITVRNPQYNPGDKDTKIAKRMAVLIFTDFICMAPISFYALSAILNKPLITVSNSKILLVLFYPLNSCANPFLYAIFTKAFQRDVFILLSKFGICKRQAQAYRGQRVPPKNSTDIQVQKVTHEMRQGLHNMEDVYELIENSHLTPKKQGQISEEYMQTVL
Chain of Estrogen receptor beta (Homo sapiens) (Q92731 whole entry, looked up): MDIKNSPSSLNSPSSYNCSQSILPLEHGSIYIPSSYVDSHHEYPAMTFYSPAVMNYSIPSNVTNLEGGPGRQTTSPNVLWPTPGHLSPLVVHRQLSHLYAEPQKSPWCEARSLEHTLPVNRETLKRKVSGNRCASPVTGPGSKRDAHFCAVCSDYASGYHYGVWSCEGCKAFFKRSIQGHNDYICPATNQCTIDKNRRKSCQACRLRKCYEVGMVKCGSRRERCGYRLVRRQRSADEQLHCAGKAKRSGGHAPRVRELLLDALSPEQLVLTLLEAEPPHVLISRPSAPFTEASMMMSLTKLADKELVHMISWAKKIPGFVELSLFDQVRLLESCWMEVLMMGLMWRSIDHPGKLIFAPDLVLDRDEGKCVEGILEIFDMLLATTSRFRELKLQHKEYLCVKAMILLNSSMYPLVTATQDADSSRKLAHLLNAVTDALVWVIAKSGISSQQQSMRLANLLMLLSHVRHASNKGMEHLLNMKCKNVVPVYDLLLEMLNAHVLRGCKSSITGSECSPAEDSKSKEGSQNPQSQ
Chain of Estrogen receptor (Homo sapiens) (P03372 whole entry, looked up): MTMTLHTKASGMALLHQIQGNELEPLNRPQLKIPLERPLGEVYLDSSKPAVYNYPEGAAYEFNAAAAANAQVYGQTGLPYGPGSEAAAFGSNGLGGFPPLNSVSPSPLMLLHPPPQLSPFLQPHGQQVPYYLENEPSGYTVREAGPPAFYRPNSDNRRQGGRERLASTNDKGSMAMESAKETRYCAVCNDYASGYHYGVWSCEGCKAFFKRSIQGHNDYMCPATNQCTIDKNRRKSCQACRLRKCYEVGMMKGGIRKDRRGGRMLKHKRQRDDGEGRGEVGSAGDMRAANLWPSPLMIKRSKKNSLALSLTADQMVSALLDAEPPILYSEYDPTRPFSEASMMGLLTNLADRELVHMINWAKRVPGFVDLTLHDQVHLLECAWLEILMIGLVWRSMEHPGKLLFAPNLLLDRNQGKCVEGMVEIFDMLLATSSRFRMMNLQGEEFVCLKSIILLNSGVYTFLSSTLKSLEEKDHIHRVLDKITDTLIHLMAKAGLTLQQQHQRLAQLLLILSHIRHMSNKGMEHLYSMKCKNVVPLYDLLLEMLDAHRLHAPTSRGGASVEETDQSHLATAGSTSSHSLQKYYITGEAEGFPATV

As to `Nc1c[n+](N2CCOCC2)no1`, the outcome in test [1], in test [3], in test [5], in test [8], in test [10] and in [11] was inactive. Moreover, the call in [16] was inactive. In addition, the Potency result in [2], in test [4], in test [6], in [7], in test [9] and in test [12] was “inactive” throughout. Further, the Potency result in [13], in [14], in test [15], in test [17] and in test [18] was “inactive” each time.
Regarding `CC1=CC(C)C(C=O)CC1` (stereo not given), the result in test [1], in test [3], in test [5], in test [8], in test [10] and in test [11] was inactive. Moreover, the molecule was classed as inactive in test [16]. For the same molecule, the Potency entry in test [2], in test [4], in test [6], in test [7], in test [9] and in test [12] was “inactive” in each case. The Potency result in test [13], in test [14], in test [15], in test [17] and in [18] was “inactive” throughout.
Turning to `CCOC(=O)CCC(C)=O`, the outcome in [1], in test [3], in test [5], in [8] and in [11] was inactive. For the same molecule, the Potency entry in [2], in test [4], in [6], in test [7], in test [9] and in test [12] was “inactive” in each case. The Potency result in [13], in test [14], in test [15] and in test [18] was “inactive” in each case.
Consider `CCOC(C)(C)C`, for which the result in test [1], in [3], in test [5] and in test [8] was inactive. The Potency result in test [2], in [4], in test [6], in test [7], in test [9] and in [12] was “inactive” in each case. Also, the Potency entry in test [13], in test [14], in [15], in [17] and in [18] was “inactive” in each case.
Take `Cc1c(O)cccc1O`: the result in [1], in [3], in test [5] and in test [8] was inactive. Also, the Potency entry in test [2], in [4], in test [6], in test [7], in test [12] and in test [13] was “inactive” each time. Besides, the Potency entry in [14] and in [18] was “inactive” each time. Further, the Potency in test [9] is 14 µM (active).
As for `c1ccc(CC2=NCCN2)cc1`, the outcome in [1], in [3], in test [5] and in test [10] was inactive. In addition, the Potency result in test [2], in [19], in [4], in test [6], in test [7] and in test [9] was “inactive” in each case. Besides, the Potency entry in test [12], in test [13], in [14], in test [15], in test [17] and in test [18] was “inactive” throughout.
Take `Cc1ccc(=O)n(-c2ccccc2)c1`: the outcome in test [1], in test [3], in test [5], in test [8], in [10] and in [11] was inactive. In addition, the molecule was called inactive in test [16]. For the same molecule, the Potency entry in test [2], in test [19], in test [4], in test [6], in test [7] and in test [12] was “inactive” each time. Besides, the Potency entry in test [13], in test [14], in [15], in test [17] and in test [18] was “inactive” in each case.
For `CC/C=C\CCOC(C)=O`, the outcome in test [1], in [3], in test [5], in [8], in test [10] and in [11] was inactive. For the same molecule, in test [16], the outcome was inactive. The Potency entry in [2], in [4], in test [6], in test [7], in test [9] and in test [12] was “inactive” in each case. Besides, the Potency entry in [13], in [14], in [17] and in [18] was “inactive” each time.
